{"source": "PubChem BioAssay AID1347431", "about": "(National Center for Advancing Translational Sciences (NCATS), 2020)", "note": "The campaign covered roughly 1,200 compounds. Fewer than 10 were called active. The call rests on the fitted dose curve; in most records, active means well fitted curve in the direction sought with a large enough effect; inconclusive means small, poorly fitted or top-dose-only effect, or another doubt; inactive means no such curve, though single readings can be large or run the other way. These entries were drawn from the full list.", "data": [{"test": "Confirmatory qHTS assay for inhibitors of Activation Induced Cytidine Deaminase (AID): UDG signals", "settings": "UDG coupled enzyme activity counter-screen; series mostly up to 115 µM", "source_text": "Assay Provider (PI) Patricia Gearhart Ph.D.\nNational Institute on Aging\nNational Institute of Health (NIH), Bethesda, MD\nAssay Provider (PI) Rahul Kohli Ph.D.\nPerelman School of Medicine\nUniversity of Pennsylvania, Philadelphia, PA\nActivation-Induced Deaminase (AID) is a cytosine deaminase which converts cytosine into uracil within stretches of ssDNA. The presence of uracil in DNA initiates a cascade of mutagenic DNA repair to introduce point mutations and DNA double strand breaks. Specific targeting of AID to the immunoglobulin heavy chain loci (Igh) promotes mutagenesis in the antibody variable region for somatic hypermutation (SHM) or switch regions leading to class switch recombination (CSR). However, AID also plays a role in accumulating unnecessary mutations across the genome. Mis-targeting of AID results in the initiation of tumor development and leads to greater drug resistance among cancer cells when continually expressed. To identify an AID inhibitor, a small molecule library will be screened in collaboration with NCATS core facility at NIH. To confirm biological function, inhibitors will be examined in an in vitro murine B-cell activation assay and subsequent secondary validation screens. Top molecules will be further screened to identify inhibitory efficacy against a wild type primary splenocytes assay. Using these approaches, we hope to identify a small molecule with great efficacy and low toxicity for use as a molecular probe to further characterize AID's intricacies, or even as a therapeutic.\nA FRET based analysis of cytosine deamination, was developed to identify potential inhibitors of AID catalytic activity. This screen has two signal output, Read 1 evaluates the AID inhibition response. The second readout (Read 2) evaluates UDG response and is uses as a counterscreen to exclude false positive inhibitors. Inhibition in AID and inactivity in the UDG signal is the desired outcome for this assay.\nSEQUENCE No. (e.g., 1, 2, 3, etc.); […] (e.g., Cells, Incubation, Reagent, etc.); VALUE; DESCRIPTION\n1a; Reagent; 3 uL; [4/3x] 1 uM AID/2.67 U/mL UDG\n1b; Reagent; 3 uL; 2 U/mL UDG\n1c; Reagent; 3 uL; 1 uM AID\n2a; Compound; 46 nL; Follow-up plates (0.64 uM - 10 mM)\n2b; Control; 46 nL; ATA ([…] - 10 mM)\n3; Time; 10 min; incubation at room temperature\n5; Time; 4 hr; incubation at room temperature\n6; Reagent; 4 uL; [2x] 250 mM NaOH\n7; Time; 15 sec; centrifuge at 1000 rpm\n8; Time; 30 min; incubation at room temperature\n9a; Detection; fluorescence (Read 1: AID); EnVision (PerkinElmer) plate reader, 540 excitation and 590 emission filters\n9b; Detection; fluorescence (Read 2: UDG); EnVision (PerkinElmer) plate reader, 560 excitation and 665 emission filters\nNOTES (numbers refer to sequence above)\n1a; Reagents were dispensed in a medium-binding black solid-bottom Greiner plates (789176F) using a BioRptr liquid dispenser. Dispense 3 uL of [4/3x] 1 uM AID (provided by Kohli lab) and [4/3x] 2 U/mL UDG (NEB M0280L) into columns 1, 2, 5 to 48.\n1b; Dispense 3 uL of [4/3x] 2 U/mL UDG into column 3.\n1c; Dispense 3 uL of [4/3x] 1 uM AID into column 4.\n2a; Compound (7-points [uM]: 0.64; 3.2; 16; 80; 400; 2,000; 10,000; […]) double pin-transferred (Dip Factor = 2) using the Kalypsys (Wako USA) pintool equipped with a 1536 pinhead for a final concentration range of 7.32 nM - 114 uM.\n2b; 10 mM Aurintricarboxylic Acid (Sigma A1895) (ATA, 8-point, n = 2, 1:2.5 dilution in column 2) double pin-transferred (Dip Factor = 2) using the Kalypsys (Wako USA) pintool equipped with a 1536 pinhead for a [final] range of 186 nM - 114 uM.\n3; Room temperature incubation.\n4; Dispense 1 uL of substrate mixture from the Kohli lab [4x] […] DJC20 and [4x] 250 nM DJC23 into columns 1 to 48 .\n5; Room temperature incubation.\n6; Dispense 4 uL of substrate mixture [2x] 250 mM NaOH into columns 1 to 48.\n7; Centrifugation step to remove bubbles.\n8; Room temperature incubation\n9a; Fluorescence signal (column label AID) was read using the EnVision plate reader. […]", "values": [{"molecule": "Cc1ccc(C)c(N2CCN(CCCNC(=O)c3cnn(-c4cccc(Cl)c4)c3C3CCN(C(=O)OC(C)(C)C)CC3)CC2)c1", "outcome": "inactive"}, {"molecule": "Cc1cccc(OC(C)C(=O)N2CCC(c3nc4ccccc4o3)CC2)c1C", "note": "(stereo unspecified)", "outcome": "inactive"}, {"molecule": "COc1ccc(-c2csc3nc(-c4ccc(C)cc4)oc(=O)c23)cc1OC", "outcome": "inactive"}, {"molecule": "COc1ccc(OCCCn2c(=O)oc3ccc(C)cc32)cc1", "outcome": "inactive"}, {"molecule": "Cc1ccc(Cl)cc1N(C)C(=O)c1cc2ccc3cccnc3c2[nH]1", "outcome": "inactive"}, {"molecule": "COc1ccc(OC)c(NC(=O)Cn2c(=O)cc(C)c3c(C)nn(-c4cccc(Cl)c4C)c32)c1", "outcome": "inactive"}, {"molecule": "COc1ccccc1NC(=O)c1cc2cc3ccc(OC)c(Cl)c3nc2s1", "outcome": "inactive"}, {"molecule": "Cc1ccc(C)c(CSc2cn(CCNC(=O)c3cccs3)c3ccccc23)c1", "outcome": "inactive"}, {"molecule": "CCOc1ccc(NC(=O)CSc2nccn2-c2cccc(C)c2C)cc1", "outcome": "inactive"}, {"molecule": "CCOc1ccc(S(=O)(=O)c2c(C(=O)c3ccc(C)c(C)c3)cnc3ccccc23)cc1", "outcome": "inactive"}, {"molecule": "CCC1CCCCN1C(=O)CSc1nc(-c2ccc(OC)cc2)cc(C(F)(F)F)n1", "note": "(stereo unspecified)", "outcome": "inactive"}, {"molecule": "CCn1cc(C(=O)NCc2ccccc2OC)c(=O)c2cc(S(=O)(=O)N3CCCCC3)ccc21", "outcome": "inactive"}, {"molecule": "Cc1ccccc1OCC(=O)Nc1cccc(C(=O)OCc2cc(=O)n3c(C)csc3n2)c1", "outcome": "inactive"}, {"molecule": "COc1ccc(CC(=O)N(Cc2nc(-c3ccc(C)cc3)no2)C(C)C)cc1", "outcome": "inactive"}, {"molecule": "Cc1ccccc1-c1nc(CS(=O)CC(=O)N2CCN(c3cc(Cl)ccc3C)CC2)c(C)o1", "note": "(stereo unspecified)", "outcome": "inactive"}, {"molecule": "CS(=O)(=O)N(Cc1ccccc1)c1ccc(C(=O)Nc2ccc(Cl)cc2)cc1", "outcome": "inactive"}, {"molecule": "CCOC(=O)c1cc(-c2ccc(C)cc2)n(CCC(=O)Nc2ccc(OC)c(OC)c2)c1C", "outcome": "inactive"}, {"molecule": "Cc1nc2c(-c3ccccc3)c(C)nn2c(C)c1CCC(=O)N1CCN(c2ccc(F)cc2)CC1", "outcome": "inactive"}, {"molecule": "C=Cc1ccc(CSc2nc(-c3ccc(C)cc3)nc3c2Cc2c(CO)cnc(C)c2O3)cc1", "outcome": "inactive"}, {"molecule": "CCc1ccc(CN(Cc2ccco2)C(=O)c2ccc(OC)cc2)cc1", "outcome": "inactive"}, {"molecule": "COc1ccc(CC(=O)NCC(c2cccs2)S(=O)(=O)c2ccc(Cl)cc2)cc1", "note": "(stereo unspecified)", "outcome": "inactive"}, {"molecule": "Cc1cc(N(C)Cc2ccccc2)n2nc(-c3ccc(C(C)(C)C)cc3)nc2n1", "outcome": "inactive"}, {"molecule": "Cc1cc(C)cc(Nc2nc3cc(Cl)c(Cl)cc3nc2-n2nc(C)cc2C)c1", "outcome": "inactive"}, {"molecule": "N#CC1=C2SCN(C3CCCCC3)CN2C(=O)CC1c1c(F)cccc1Cl", "note": "(stereo unspecified)", "outcome": "inactive"}, {"molecule": "Cc1c(C(=O)N(C)Cc2ccccc2)sc2nc(-c3ccc(F)cc3)cn12", "outcome": "inactive"}, {"molecule": "CCOC(=O)c1cccc(NC(=O)c2oc3c(c2C)-c2nn(CC)cc2CC3)c1", "outcome": "inactive"}, {"molecule": "COc1ccc(OCC(=O)NCC(c2ccc(Cl)cc2)N2CCCCC2)cc1", "note": "(stereo unspecified)", "outcome": "inactive"}, {"molecule": "CC1CCCCN1C(=O)c1ccc2c(c1)N(Cc1ccc(Cl)cc1)C(=O)c1ccccc1S2=O", "note": "(stereo unspecified)", "outcome": "inactive"}, {"molecule": "Cc1ccc(Cl)cc1N1CCN(C(=O)Cn2cnc3nc4c(cc3c2=O)CCCC4)CC1", "outcome": "inactive"}, {"molecule": "CC(C)(C)C1CCc2c(sc(NC(=O)c3ccccc3F)c2C(=O)NCc2ccco2)C1", "note": "(stereo unspecified)", "outcome": "inactive"}, {"molecule": "COc1ccc(C(=O)N2CCc3cc(OC)c(OC)cc3C2COc2ccccc2OC)cc1", "note": "(stereo unspecified)", "outcome": "inactive"}, {"molecule": "COc1ccc(CCN2CCC(CNC(=O)c3cnn(-c4ccc(C)cc4)c3C3CCN(C(=O)OC(C)(C)C)CC3)CC2)cc1", "outcome": "inactive"}, {"molecule": "Cc1ccc(CNC(=O)C2CCCN(c3nc4ccccc4n4cccc34)C2)cc1", "note": "(stereo unspecified)", "outcome": "inactive"}, {"molecule": "COC(=O)c1ccc(CSc2nnc3ccc4ccccc4n23)cc1", "outcome": "inactive"}, {"molecule": "Cc1cccc(N2CCN(C(=O)c3cccn3-c3nnc(N4CCCCC4)s3)CC2)c1C", "outcome": "inactive"}, {"molecule": "Cc1ccc(-c2cn(-c3cccc(Cl)c3)c(S(=O)(=O)CC(=O)Nc3cccc(C)c3)n2)cc1", "outcome": "inactive"}, {"molecule": "Cc1ccc2c(c1)C(c1ccc(F)cc1)N(C(=O)COc1ccc(Cl)cc1Cl)CC(=O)N2", "note": "(stereo unspecified)", "outcome": "inactive"}, {"molecule": "CCC(C(=O)N1CCN(c2ccccc2)CC1)n1nc(C)n2c(cc3sccc32)c1=O", "note": "(stereo unspecified)", "outcome": "inactive"}, {"molecule": "CCOc1ccccc1CNC(=O)c1cnc2sc(N3CCCCCC3)nn2c1=O", "outcome": "inactive"}, {"molecule": "COc1ccc(N2CCN(C(=O)c3nn(C)c4c3CSc3ccccc3-4)CC2)cc1", "outcome": "inactive"}, {"molecule": "Cc1cccn2c(=O)c3cc(C(=O)N(Cc4ccccc4)C(C)C)sc3nc12", "outcome": "inactive"}, {"molecule": "CCCCN(CC)CCNC(=O)C1CCN(c2nnc(C)c3c(C)n(-c4ccc(C)cc4)nc23)CC1", "outcome": "inactive"}, {"molecule": "CCOC(=O)c1c(C)oc2nc(C)nc(N(CC(C)C)CC(C)C)c12", "outcome": "inactive"}, {"molecule": "CCCN(CCC)CCNC(=O)c1cc2c(-c3ccc(Cl)cc3)nn(C)c2s1", "outcome": "inactive"}, {"molecule": "CCCCN(CCCC)CC(O)Cn1cc(/C=C/C(=O)c2ccccc2)c2ccccc21", "note": "(stereo unspecified)", "outcome": "inactive"}, {"molecule": "COc1cccc(N2CCN(C(=O)c3cnn(-c4ccc(C)cc4C)c3C3CCN(C(=O)OC(C)(C)C)CC3)CC2)c1", "outcome": "inactive"}]}]}
